Laboratory results taken from PubChem BioAssay AID624483 (NMMLSC, 2012).
Where “and” joins values, the source holds several entries; their conditions need not be identical. Equal values may be shown once. The campaign covered roughly 360,000 compounds. About 11,000 (3.1%) were called active. About 2% were inconclusive and are not listed. Many of the other results were omitted from the sample, so actives are more common in it than they were. A number with no mark means an inactive call. No stated cut-off is given here; in the data, active means fluorescence intensity above about 16000; inconclusive means no clear call, values can overlap the other calls; inactive means below that.

Assay: counter-screen for toxin protease inhibitors: compound fluorescence, primary screen, artefact control for toxin protease inhibitor project, biochemical, multiplex microsphere, HTS (AID 624483)
Details: compound autofluorescence counterscreen, microsphere flow cytometry; stronger effect = higher value

SMILES | fluorescence intensity
COc1ccc(-c2nc3cnccn3c2NC2CCCCC2)cc1-c1cccc(Cl)c1 | 6580 and 3860
CCNC(=O)C1(C)CCCN1C(=O)c1ccc(N(C)C)cc1 (centres undefined) | 4040
CC(O)C(NS(=O)(=O)c1ccc(Cl)cc1)C(=O)OCc1cc([N+](=O)[O-])cc2c1OCOC2 (centres undefined) | 3270
CC1=C(C(=O)N2CCOCC2)CC(CC(=O)NCCCN(C)C)C(=O)N1Cc1ccc(C(C)(C)C)cc1 (centres undefined) | 5880
CC(C)(C)NC(=O)C(=O)NCc1ccncc1 | 2060
CCOc1ccc(S(=O)(=O)Nc2nc3cc(OC)ccc3s2)cc1 | 20400 (active)
Cc1ccc(F)cc1NC(=O)c1cccc(N(C)C)c1 | 23300 (active)
CCNC(=O)C1(C)CCN(Cc2ccc(C(=O)OCC)o2)C1 (centres undefined) | 4060
O=C(CSc1nnc(Cn2cnc3ccccc32)o1)c1ccccc1 | 4020
CCOC(=O)c1ccn(S(=O)(=O)c2ccc(C)cc2)c1-c1ccccc1 | 5920
CCc1oc(-c2ccc(OC)cc2)c(C(=O)OCCCCCO)c1C(C)OCCO (centres undefined) | 5030
C/C(=N\c1nc2ccccc2n1C)c1cc(Cl)ccc1O | 3250
Cc1ccc2c(=O)cc(C(=O)NCCc3ccc(S(N)(=O)=O)cc3)oc2c1C | 3650
COc1ccc(-c2nc3cc(C)ccn3c2NC2CCCCC2)cc1SC1CCCCC1 | 20700 (active) and 26600 (active)
O=S(=O)(NC1CC1)c1ccc(F)c(F)c1 | 5500
Cc1ccc(-c2noc(CN3CCN(Cc4ccccc4)CC3)n2)cc1 | 23500 (active)
Nc1c(C(=O)OCC(=O)Nc2ccc(OC(F)F)cc2)[nH]c(=O)[nH]c1=O | 3380
CCN(CC)CC1(O)CCN(C(=O)c2ccc(Cl)c(Cl)c2)CC1 | 4500
FC(F)(F)Oc1ccccc1C(c1nnnn1C1CCCCC1)N1CCN(C/C=C/c2ccccc2)CC1 (centres undefined) | 4590
Cc1ccc(CCN2CC(C(=O)NCCc3ccccc3)CC2=O)cc1 (centres undefined) | 5840

SMILES | fluorescence intensity
CC1(C(=O)NCc2ccco2)Cc2c(-c3ccc4c(c3)OCO4)ccnc2O1 (centres undefined) | 4110
C=CC[C@@H](Cc1ccc(F)cc1)C(=O)OC[C@H]1CCCN1C(=O)[C@H](CC=C)CC(=O)N(CCO)Cc1ccccc1 | 3800
COc1ccc(C(=O)NC2(C(F)(F)F)NC(=O)N(CCCc3ccccc3)C2=O)c(OC)c1OC (centres undefined) | 8270
CCCCCCN1CCN(C2CN(Cc3cn(Cc4ccc(F)cc4)nn3)S(=O)(=O)C2)CC1 (centres undefined) | 6160
CS(=O)(=O)N(Cc1ccc(Cl)cc1)c1ccc(C(=O)NCCSCc2ccco2)cc1 | 10900
CCOc1cc(C2C(C(=O)OC)=CN(C3CCCC3)C=C2C(=O)OC)cc(Br)c1O | 8950
N#CCCN(C(=O)Nc1ccc(Cl)c(Cl)c1)C1CCCCC1 | 2920
Cn1c(=O)c2cc(NC(=O)NCCc3cccs3)ccc2n1Cc1cccc(C(F)(F)F)c1 | 3800
CCn1c(CNc2ccc(OC)cc2)nnc1SCC(=O)c1ccc(OC)cc1 | 3090
CCOc1ccc(C(=O)Nc2cccc(SC)c2)cc1 | 2060
O=C(NC1CCN(C(=S)Nc2ccc(Cl)cc2)CC1)C1CCCCC1 | 3100
OCCNCCCCOc1ccccc1F | 23000 (active)
CC(=O)c1cccc(-c2cnc3c(NC=O)cc(-c4cccc(C(=O)N(C)C)c4)cn23)c1 | 4000
O=C(CSc1nc2ccccc2o1)N1CCN(c2ccccc2)CC1 | 2560
Nc1[nH]c(C(=O)c2ccccc2)c(-c2ccc(Br)cc2)c1C(=O)NC1CC1 | 4400
COC(C[C@@H](O)[C@H](C)[C@H](O)COCc1ccccc1)OC | 4260
COc1ccc(CNC(=O)C2CCCC2)cc1 | 5540
CCc1nc2c(OCCOc3ccccc3)cccn2c1N(C)C(=O)c1ccc(OC)cc1 | 3960
O=C(CN1CCSCC1)N/N=C/c1ccc(F)cc1F | 23700 (active)
CC(=O)c1c(C)oc2ccc(NS(=O)(=O)c3ccccc3)cc12 | 5190

SMILES | fluorescence intensity
COc1ccc(OC)c(C(O)c2ncc(-c3cccc(C(F)(F)F)c3)[nH]2)c1 (centres undefined) | 3890
CC1(C)C2CCC1(CS(=O)(=O)NCCc1c[nH]c3ccccc13)C(=O)C2 (centres undefined) | 3440
COc1ccc(CCC(C)N2CCc3ccccc3C2)cc1 (centres undefined) | 3950
COc1ccc(CCNC(=O)c2ccc3c(c2)NC(=O)C(N2CCOCC2)S3)cc1OC (centres undefined) | 3710
COc1ccc(C(=O)CSc2nnc(COc3ccccc3)n2Cc2ccco2)cc1 | 23900 (active)
COc1ccccc1C(=O)NC(=S)Nc1ccccc1N1CCCCC1 | 5870
O=C(CCC(=O)OCc1ccc(Cl)cc1)Nc1ccccc1 | 2700
CN(C)/C=C(\C#N)C(=O)c1cccnc1Oc1ccc(F)cc1F | 24800 (active)
CCOC(=O)C1CCN(C(=O)Nc2ccc(Cl)cc2)CC1 | 2770
CCOC(=O)c1cnc2nc(SCc3ccccc3Cl)[nH]n2c1=O | 4010
Cc1cccc(CN2CCN(C3CN(Cc4ccccc4)S(=O)(=O)C3)CC2)c1 (centres undefined) | 5880
COc1ccc([N+](=O)[O-])cc1N(CC(O)CN(CC(C)C)CC(C)C)S(=O)(=O)c1ccc(C)cc1 (centres undefined) | 3790
N#Cc1c(NCCO)ccc([N+](=O)[O-])c1NCCO | 3950
Cc1cccc(N(CC(=O)N2CCOCC2)S(C)(=O)=O)c1 | 8740
CCCCSc1[nH]c(=O)c(C(=O)OCC)cc1C#N | 23400 (active)
COC(=O)Cc1ccc(OC2(C)CCN(Cc3ccc4c(c3)OCCO4)C2)cc1 (centres undefined) | 2970
CCOC(=O)C1CCN(C(=O)Cc2c(C(=O)O)[nH]c3ccccc23)CC1 | 24500 (active)
NS(=O)(=O)c1ccc(Nc2nc(-c3ccccc3)cs2)cc1 | 23200 (active)
COC(CNC(=O)c1ccc2c(c1)ncn2-c1cc(C)cc(C)c1)OC | 3480
